15 compounds from PubChem BioAssay (NCATS) can be followed below.

Records with an inconclusive call do not appear. A call without a number means that no potency is given here. Active and inactive are the calls of the source. The call rests on the fitted dose curve; in most records, active means well fitted inhibition curve with a large enough effect; inconclusive means small, poorly fitted or top-dose-only effect; inactive means flat fitted curve, though single readings scatter.
Potency means the concentration at half of the fitted maximal effect.

One experiment concerns DIV14. Kind of experiment: qHTS profiling for inhibitors of Plasmodium falciparum proliferation (AID 504749). Further: nearly all actives have a fitted effect of over 60% in size. The note with it: P. falciparum in erythrocytes, SYBR Green DNA, 72 h; series mostly up to 28.7 µM. An outline of the steps: (§1)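 P. falciparum-infected erythrocytes (0.3% parasitemia, 2.5% hematocrit final) were exposed to compounds for 72 h at 37 C in 5% CO2, then lysed with SYBR Green buffer overnight at room temperature; parasite DNA fluorescence was normalized to artemisinin and DMSO controls.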
`COC(=O)C[C@](O)(CCCC(C)(C)O)C(=O)O[C@@H]1C(OC)=C[C@]23CCCN2CCc2cc4c(cc2[C@H]13)OCO4`: the Potency was 0.0269 µM (active).

For the compound `CC=CC1=C(C(=O)O)N2C(=O)[C@H](NC(=O)[C@H](N)c3ccc(O)cc3)[C@@H]2SC1`, the Potency entry was “inactive”.

Turning to `C[C@H]1C[C@@H]2[C@@H]([C@@H](O)C[C@@]3(C)[C@H]2CC[C@]3(O)C(=O)CO)[C@@]2(C)C=CC(=O)C=C12`, the Potency entry was “inactive”.

As to `O=c1[nH]c(=O)n(C2CCCO2)cc1F` (stereo not given), the Potency result was “inactive”.

`Nc1ccn([C@@H]2CS[C@H](CO)O2)c(=O)n1`: the Potency result was “inactive”.

On to `CN1c2cc(O)c(N=NC(N)=O)cc2CC1S(=O)(=O)O` (stereo not given), for which the Potency result is “inactive”.

As to `CC[C@H]1CN2CCc3cc(OC)c(OC)cc3[C@H]2C[C@@H]1C[C@@H]1NCCc2cc(OC)c(OC)cc21`, the Potency was 0.379 µM (active).

Regarding `CC(C)(C)NC(=O)[C@H]1CN(Cc2cccnc2)CCN1C[C@@H](O)C[C@@H](Cc1ccccc1)C(=O)N[C@H]1c2ccccc2C[C@H]1O`, the Potency is 13.5 µM (active).

Regarding `Nc1ccn([C@@H]2O[C@H](CO)[C@H](O)C2(F)F)c(=O)n1`, the Potency is 0.849 µM (active).

Take `O=C(O)CO.[NH2-].[NH2-].[Pt+2]`: the Potency result was “inactive”.

Take `COC(=O)C1=C(C)NC(C)=C(C(=O)OCCN2CCN(C(c3ccccc3)c3ccccc3)CC2)C1c1cccc([N+](=O)[O-])c1` (stereo not given): the Potency was 3.79 µM (active).

Regarding `COc1c(N2C[C@@H]3CCCN[C@H]3C2)c(F)cc2c(=O)c(C(=O)O)cn(C3CC3)c12`, the Potency entry is “inactive”.

With `CCC1=C[C@@H]2CN(C1)Cc1c([nH]c3ccccc13)[C@@](C(=O)OC)(c1cc3c(cc1OC)N(C)[C@@H]1[C@@](O)(C(=O)OC)[C@H](OC(C)=O)[C@]4(CC)C=CCN5CC[C@]31[C@@H]54)C2`, the Potency is 3.79 µM (active).

Regarding `Nc1ccc(S(=O)(=O)Nc2ncccn2)cc1`, the Potency entry is “inactive”.

For another experiment, the system named is DIV17. The experiment is described as above. The note with it: P. falciparum in erythrocytes, SYBR Green DNA, 72 h; series mostly up to 28.7 µM. An outline of the steps: as §1
`COC(=O)C[C@](O)(CCCC(C)(C)O)C(=O)O[C@@H]1C(OC)=C[C@]23CCCN2CCc2cc4c(cc2[C@H]13)OCO4`: the Potency is 0.0239 µM (active).

On to `C[C@H]1C[C@@H]2[C@@H]([C@@H](O)C[C@@]3(C)[C@H]2CC[C@]3(O)C(=O)CO)[C@@]2(C)C=CC(=O)C=C12`, for which the Potency result was “inactive”.

As for `O=c1[nH]c(=O)n(C2CCCO2)cc1F` (stereo not given), the Potency entry is “inactive”.

For `Nc1ccn([C@@H]2CS[C@H](CO)O2)c(=O)n1`, the Potency result was “inactive”.

Turning to `CN1c2cc(O)c(N=NC(N)=O)cc2CC1S(=O)(=O)O` (stereo not given), the Potency result was “inactive”.

For the compound `CC[C@H]1CN2CCc3cc(OC)c(OC)cc3[C@H]2C[C@@H]1C[C@@H]1NCCc2cc(OC)c(OC)cc21`, the Potency is 0.338 µM (active).

For `Nc1ccn([C@@H]2O[C@H](CO)[C@H](O)C2(F)F)c(=O)n1`, the Potency was 0.953 µM (active).

For the compound `COC(=O)C1=C(C)NC(C)=C(C(=O)OCCN2CCN(C(c3ccccc3)c3ccccc3)CC2)C1c1cccc([N+](=O)[O-])c1` (stereo not given), the Potency is 1.69 µM (active).

With `COc1c(N2C[C@@H]3CCCN[C@H]3C2)c(F)cc2c(=O)c(C(=O)O)cn(C3CC3)c12`, the Potency result was “inactive”.

Consider `CCC1=C[C@@H]2CN(C1)Cc1c([nH]c3ccccc13)[C@@](C(=O)OC)(c1cc3c(cc1OC)N(C)[C@@H]1[C@@](O)(C(=O)OC)[C@H](OC(C)=O)[C@]4(CC)C=CCN5CC[C@]31[C@@H]54)C2`, for which the Potency is 3.79 µM (active).

For the compound `Nc1ccc(S(=O)(=O)Nc2ncccn2)cc1`, the Potency entry was “inactive”.

Another experiment concerns DIV30. The experiment is described as above. The note with it: P. falciparum in erythrocytes, SYBR Green DNA, 72 h; series mostly up to 28.7 µM. Put shortly:
as §1
With `COC(=O)C[C@](O)(CCCC(C)(C)O)C(=O)O[C@@H]1C(OC)=C[C@]23CCCN2CCc2cc4c(cc2[C@H]13)OCO4`, the Potency is 0.0338 µM (active).

Consider `CC=CC1=C(C(=O)O)N2C(=O)[C@H](NC(=O)[C@H](N)c3ccc(O)cc3)[C@@H]2SC1`, for which the Potency result is “inactive”.

For the compound `C[C@H]1C[C@@H]2[C@@H]([C@@H](O)C[C@@]3(C)[C@H]2CC[C@]3(O)C(=O)CO)[C@@]2(C)C=CC(=O)C=C12`, the Potency entry is “inactive”.

As for `O=c1[nH]c(=O)n(C2CCCO2)cc1F` (stereo not given), the Potency result is “inactive”.

In the case of `CC1(C)O[C@@H]2C[C@@H]3[C@H]4C[C@@H](F)C5=CC(=O)C=C[C@]5(C)[C@@]4(F)[C@@H](O)C[C@]3(C)[C@]2(C(=O)CO)O1`, the Potency was 10.7 µM (active).

Turning to `Nc1ccn([C@@H]2CS[C@H](CO)O2)c(=O)n1`, the Potency result was “inactive”.

For the compound `CN1c2cc(O)c(N=NC(N)=O)cc2CC1S(=O)(=O)O` (stereo not given), the Potency result is “inactive”.

Regarding `CC[C@H]1CN2CCc3cc(OC)c(OC)cc3[C@H]2C[C@@H]1C[C@@H]1NCCc2cc(OC)c(OC)cc21`, the Potency is 0.478 µM (active).

With `CC(C)(C)NC(=O)[C@H]1CN(Cc2cccnc2)CCN1C[C@@H](O)C[C@@H](Cc1ccccc1)C(=O)N[C@H]1c2ccccc2C[C@H]1O`, the Potency was 9.53 µM (active).

As for `Nc1ccn([C@@H]2O[C@H](CO)[C@H](O)C2(F)F)c(=O)n1`, the Potency is 2.69 µM (active).

In the case of `O=C(O)CO.[NH2-].[NH2-].[Pt+2]`, the Potency result was “inactive”.

Take `COC(=O)C1=C(C)NC(C)=C(C(=O)OCCN2CCN(C(c3ccccc3)c3ccccc3)CC2)C1c1cccc([N+](=O)[O-])c1` (stereo not given): the Potency was 1.69 µM (active).

For the compound `COc1c(N2C[C@@H]3CCCN[C@H]3C2)c(F)cc2c(=O)c(C(=O)O)cn(C3CC3)c12`, the Potency entry is “inactive”.

For `CCC1=C[C@@H]2CN(C1)Cc1c([nH]c3ccccc13)[C@@](C(=O)OC)(c1cc3c(cc1OC)N(C)[C@@H]1[C@@](O)(C(=O)OC)[C@H](OC(C)=O)[C@]4(CC)C=CCN5CC[C@]31[C@@H]54)C2`, the Potency is 4.26 µM (active).

`Nc1ccc(S(=O)(=O)Nc2ncccn2)cc1`: the Potency entry was “inactive”.
